# Hit rate of the full screen: of about 310,000 compounds, about 11,000 (3.5%) were called active. Inconclusive results (about 4%) are left out. The sample as a whole holds a higher share of actives than the screen did. Unmarked numbers belong to inactive results. Calls follow the shape of the dose curve; as a rule, active = well fitted inhibition curve with a large enough effect; inconclusive = small, poorly fitted or top-dose-only effect, or another doubt; inactive = no such curve, though single readings can be large or run the other way.
# Molecular target: 4'-phosphopantetheinyl transferase ffp (Bacillus subtilis) (UniProt Q9F4F7)
# Test: qHTS Assay for Inhibitors of Bacillus subtilis Sfp phosphopantetheinyl transferase (PPTase);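 also: the enzyme is Sfp with the accession as filed and its product quenches rhodamine fluorescence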;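 as to largest response in the series, negative = inhibition: 0% = enzyme reaction without inhibitor and -100% = no enzyme wells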
# Settings: Biochemical Sfp PPTase activity
# Procedure, shortened: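 Reaction rates are the 30-min fluorescence difference (ex 525, em 598 nm) in wells containing 15 nM Sfp, 5 uM rhodamine-CoA and 12.5 uM BHQ-2-YbbR at pH 7.6 with 10 mM MgCl2.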
# Potency is read from the fitted curve at half-maximal effect.
SMILES,"largest response in the series, negative = inhibition [%]",Potency
COC(=O)c1ccc2ccccc2c1OC1OC(CO)C(O)C(O)C1NC(C)=O (centres undefined),4.77,
COc1ccc(S(=O)(=O)/N=C2\C=C(NS(=O)(=O)c3ccccc3)C(=O)c3ccccc32)cc1,-20.9,
COc1cc(/C=C2/C(=O)ON=C2C)ccc1OCc1ccccc1F,,56.2 µM (active)
O=C(CSc1nnc(-c2cccnc2)n1Cc1ccco1)c1ccc(Cl)c(Cl)c1,,28.2 µM (active)
COc1ccc(CNC(=O)c2nnn(CC(=O)Nc3cc(C)cc(C)c3)c2N)cc1,-8.71,
Cc1sc(NC(=O)C2C3CCC(O3)C2C(=O)O)c(C(=O)OC(C)C)c1-c1ccc(Cl)cc1 (centres undefined),,56.2 µM (active)
COc1ccc(C)cc1NC(=O)CNCc1cccs1,-7.78,
CCOC(=O)CCc1c(C)c(C#N)c2[nH]c3ccccc3n2c1=O,-12.3,
O=C(c1cccnc1)N(c1cc2sc(=O)oc2c2ccccc12)S(=O)(=O)c1ccccc1,,3.98 µM (active)
CCn1c(SCC(=O)c2ccc3ccccc3c2)nnc1-c1cccs1,-21.9,
CCC(CC)C(=O)Nc1c2c(nn1-c1ccc(C)cc1)CS(=O)(=O)C2,4.15,
COc1ccc(CCNC(=O)c2c(C)nn(-c3ccccc3)c2Cl)cc1,9.27,
NS(=O)(=O)c1ccc(NC(=S)NC(=O)c2cccnc2)cc1,-95.1,
N=c1n(CCc2ccccc2)c2ccccc2n1Cc1ccccc1F,,50.1 µM (active)
COCCCNC(=S)NC(=O)c1ccccc1,8.58,
CCCc1cc(-c2n[nH]c(=S)n2CC)c2ccccc2n1,-1.53,
CC(C)N(C(=O)c1ccc(-c2ccccc2F)cc1)C(C)C,-2.72,
COc1ccc(/C=C(\C#N)c2c[nH]c3ccccc23)cc1,10.3,
O=S(=O)(c1ccc(-c2ccno2)s1)N1CCCCC1,11.8,
CC(=O)c1ccc(N2CCN(CC(O)c3ccccc3)CC2)cc1 (centres undefined),16.5,
O=C(OCCN=C1NS(=O)(=O)c2ccccc21)c1cccc([N+](=O)[O-])c1,0.751,
CC(C)c1nnc(NC(=O)CCC(=O)N2CCN(c3cccc(Cl)c3)CC2)s1,0.428,
O=C(NC1Cc2ccccc2C1)c1cc(COc2cccc(C(F)(F)F)c2)on1,24,
O=S(=O)(c1ccc(Cl)s1)N1CCC2(CC1)OCCO2,23.5,

SMILES,"largest response in the series, negative = inhibition [%]",Potency
COc1ccc(N(CC(=O)Nc2cccc3ccccc23)S(C)(=O)=O)c(OC)c1,9.66,
Cn1c2ccccc2c(=O)c2c(=O)n(Cc3ccco3)c(COc3ccccc3)nc21,,8.91 µM (active)
CC(=O)Nc1ccc(S(=O)(=O)N2CCC(NC(=O)c3ccccc3)CC2)cc1,22.8,
COc1cc(CN2CCC(C(N)=O)CC2)ccc1OCc1ccccc1,-21.1,
O=C(NC(Cc1ccccc1)C(=O)O)/C(=C\c1ccccc1)NC(=O)c1ccco1 (centres undefined),16.2,
CCC1=Nc2cc(C(=O)NCCN3CCCC3)ccc2Sc2ccc(C)cc21,-8.33,
Cc1cc(=O)oc2c3c(cc(OCC(=O)NCCC(=O)N[C@@H](C)C(=O)O)c12)OC(C)(C)CC3,2.46,
Cc1ccc(Cc2cnc(NC(=O)/C(C#N)=C/c3ccc(-c4cccc([N+](=O)[O-])c4)o3)s2)cc1,3.34,
S=c1[nH]nc2c3c4c(sc3ncn12)CCCC4,,56.2 µM (active)
CCn1c(SCC(=O)Nc2cc(C)c(Cl)cc2OC)nnc1-c1ccco1,2.43,
COc1cc(Cl)c(C)cc1NC(=O)CSc1nnc(-c2cccnc2)n1Cc1ccco1,-18.1,
Cc1ccc(CNCc2ccc3c(c2)OCO3)c(C)c1,-14.4,
O=C(Nc1ccc(N2CCOCC2)c(Cl)c1)c1ccc(S(=O)(=O)N2CCOCC2)cc1,10.6,
O=C1NC(c2ccncc2)Nc2sc3c(c21)CCCC3 (centres undefined),,35.5 µM (active)
Cc1cc(C)nc(NNC2=CC(=O)CC(C)(C)C2)n1,,22.4 µM (active)
O=C(NCCc1ccccc1Cl)C1CCC(=O)N(CCCc2ccccc2)C1 (centres undefined),-2.68,
COc1ccc(/C=N/Nc2ccccc2C(=O)O)cc1,11.5,
CCOC(=O)c1c(NC(=S)NC)sc2c1CCCC2,7.02,
CCn1cc(S(=O)(=O)c2cccc(C)c2)c(=O)c2cc(F)c(N3CCN(C)CC3)cc21,4.71,
CCOc1ccc(N(CC(=O)Nc2ccccc2F)S(=O)(=O)c2c(C)[nH]c(=O)[nH]c2=O)cc1,9.89,
Cc1[nH][nH]c(=O)c1C(c1ccc2c(c1)OCO2)c1c(C)[nH][nH]c1=O,5.9,
CC(=O)OC1C([N+]2(C)CCCCC2)C[C@H]2C3CC[C@H]4C[C@H](OC(C)=O)C([N+]5(C)CCCCC5)CC4(C)C3CCC12C (some centres undefined),11.5,
CCCCN1C(=O)C(C)=C(C)C1OCCc1ccc(OC)c(OC)c1 (centres undefined),14,
O=C(NCc1ccco1)C(c1ccncc1)N(C(=O)Cn1nnc2ccccc21)c1ccccc1 (centres undefined),18,

SMILES,"largest response in the series, negative = inhibition [%]",Potency
c1ccc(-c2nc(NCc3ccco3)c3ccccc3n2)cc1,,11.2 µM (active)
CCn1c(-c2ccncc2)n[nH]c1=S,,39.8 µM (active)
Cc1ccccc1/C=C\c1nc(O)c([N+](=O)[O-])c(=O)[nH]1,2.6,
O=C(c1ccc(Cl)c(S(=O)(=O)N2CCCCC2)c1)N1CCCCCC1,16.4,
COCCCNC(=O)C1CC(=O)N(CCc2ccccc2)C1 (centres undefined),9.12,
CN1CCN(CCCCOc2cccc3ccccc23)CC1,4.87,
O=C(/C=C/c1ccc(Cl)cc1Cl)c1cccnc1,,31.6 µM (active)
Cc1nc(-c2ccc(Cl)cc2)sc1C(=O)NN,5.7,
Cc1ccc(OC(=O)c2cncc(Br)c2)c(C)c1,-4.31,
CCc1[nH]nc(C(=O)N2CCCC(CO)(Cc3ccc(F)cc3F)C2)c1C (centres undefined),4.7,
Cc1c(C(=O)NC(C)C2CC3CCC2C3)cccc1[N+](=O)[O-] (centres undefined),6.2,
COc1cc(CNCc2ccc(OC)c3ccccc23)cc(OC)c1OC,-22.2,
CCOc1ccc(C(=O)CCN2CCOCC2)cc1,-10.8,
O=C(CSc1nncs1)NC1CCCc2ccccc21 (centres undefined),15.6,
O=S(=O)(NC1CC2CCC1C2)c1ccc(Cl)cc1 (centres undefined),6.14,
CC(=O)Nc1ccc(OCC(=O)NCc2ccc(C)cc2)cc1,11.1,
COc1ccc(/C=C(/NC(=O)c2ccco2)C(=O)Nc2ccc(C(C)=O)cc2)cc1,0.26,
CCOc1ccc(CNC(=O)CCC(=O)N2CCSc3ccccc32)cc1,11.6,
Cn1c(CSCC(=O)Nc2ccccc2)nnc1SCc1ccccc1,-1.75,
CCOC(=O)C1=C(C)NC(=O)N(C(C)=O)C1c1ccc(Cl)cc1 (centres undefined),19,
COc1ccc(Cl)cc1NC(=O)CCN1CCOCC1,13.9,
O=C(C1CCC1)N1CCN(c2ccccc2)CC1,17.5,
COc1ccccc1NC(=O)CSc1nnc(CNC(=O)c2ccccc2F)o1,15.2,
CCN(CC)c1ccc2cc(C(N)=O)/c(=N\NC(=O)c3ccncc3)oc2c1,-4.99,

SMILES,"largest response in the series, negative = inhibition [%]",Potency
Cn1nnc(NC(=S)NC(=O)c2ccccc2)n1,,35.5 µM (active)
O=C(NC1CCCC1)C(c1ccco1)N(C(=O)c1csnn1)c1ccccc1 (centres undefined),19.9,
O=C(NCCCn1ccnc1)C1CCCN(S(=O)(=O)c2cc(Cl)ccc2Cl)C1 (centres undefined),16.2,
CCCOc1ccc(/C(O)=C2/C(=O)C(=O)N(CCN(C)C)C2c2ccc(OC)c(OC)c2)cc1 (centres undefined),,79.4 µM (active)
CCOC(=O)C1=C(C)Nc2sc(C(=O)c3ccc(Br)cc3)c(N)c2C1c1ccc(C(=O)OC)cc1 (centres undefined),15.8,
COC(=O)C1(C)C=CC2(CCCCC2)N1C(C)=O (centres undefined),-0.895,
Cc1nc2c(-c3ccc(F)cc3)c(C)nn2c(C)c1CCC(=O)NCc1ccco1,-2.36,
C/C(=N/NC(=O)c1ccncc1)c1ccc2c(c1)OCO2,4.66,
COc1ccccc1NC(=O)c1ccc(N2CC3CC(C2)c2cccc(=O)n2C3)c(NC(=O)c2cccnc2)c1 (centres undefined),,31.6 µM (active)
CC(=O)Nc1c2c(nn1-c1cccc(C)c1)CSC2,15.2,
Cc1cccc(Oc2c([N+](=O)[O-])c(=O)n(C)c3ccccc23)c1,,6.31 µM (active)
CC(C)(C)C(=O)/C(C#N)=C/c1ccc(O)cc1,8.9,
CSC(=S)N/N=C/c1c[nH]c2ccccc12,7.95,
CS(=O)(=O)N(Cc1ccc(Cl)cc1)c1ccc(C(=O)NCCSCc2ccco2)cc1,22.6,
Cc1cc(C(=O)N/N=C/c2ccc(N3CCOCC3)cc2)c(C)o1,16,
Cc1ccccc1N1CCN(CC(=O)NCc2ccc(Cl)cc2)CC1,9.8,
O=C(O)C1CCCN1C1=NS(=O)(=O)c2ccccc21 (centres undefined),13.1,
O=C(Nc1ccc(NC(=O)c2cccs2)cc1)c1ccc2ccccc2c1,-1.36,
CCOC(=O)C1(C)NC(c2ccco2)C2C(=O)N(c3ccccc3)C(=O)C21 (centres undefined),27.2,
COC(=O)c1[nH]c2ccccc2c1NC(=O)CN1CCCc2ccccc21,,39.8 µM (active)
Cc1ccc(-c2nn(-c3ccccc3)cc2/C=C2\SC(=S)N(CCCCCC(=O)O)C2=O)o1,,39.8 µM (active)
CCNC(=S)Nc1ccc(OC(F)(F)F)cc1,14.8,
